Unmarked numbers belong to inactive results.

The assay in a line: viability profiling in MM1S myeloma cells – cell-based, resazurin fluorescence, basal, 24 h, PK04 Diversity Set, profiling panel (AID 1174). Also: test concentration not given here. To be noted: higher = more signal, called active from +8 up or from −8 down. (In general: Alamar Blue is a resazurin reagent that responds to reducing activity.)
As for `CCOC(=O)C[C@H]1[C@H](OC(=O)Cc2ccc3c(c2)OCO3)[C@@H](NC(=O)CC(C)C)c2cc(OCCCO)ccc2N1C(=O)Cc1ccc(OC)cc1`, the z-score is -0.0151.
Next, `CCOC(=O)C1=C[C@@H](c2ccccc2)N(S(=O)(=O)c2ccc(C)cc2)[C@H]1c1ccccc1Cl`: -0.898; `C[N+](C)(C)CCCC[C@@H]1NC(=O)[C@H]2C[C@@H](C(=O)NCCCCCCN)[C@@H](c3ccc(O)cc3)N2C1=O`: 0.99.
Next, `C=C(COC)C(=O)CC[C@@H](OC(=O)c1cccnc1)c1ccc(OCCO)cc1`: 0.556.
Next, `COC(=O)[C@@]1(Cc2ccc(OC)cc2)[C@H]2c3cc(C(=O)N4CCCC4)n(Cc4c(-c5ccccc5)noc4C)c3C[C@H]2CN1C(=O)c1ccccc1`: -0.39; `COCCCNC(=O)[C@]1(CCS(=O)(=O)c2ccccc2)N=C(c2ccc(OCCCO)cc2)O[C@@H]1c1ccccc1CN=[N+]=[N-]`: -3.5.
`COC(=O)[C@@]1(Cc2ccc(F)cc2)[C@H]2c3cc(C(=O)N(C)C)n(CCc4ccc(O)c(OC)c4)c3C[C@H]2CN1C(=O)c1ccccc1`: the z-score is -0.0883.
With `COC(=O)[C@@]1(Cc2ccccc2)[C@H]2c3cc(C(=O)N(C)C)n(CCN4CNCC4=O)c3C[C@H]2CN1C(=O)c1ccccc1`, the z-score is -0.473.
For the compound `O=C1O[C@H](c2ccccc2)[C@H](c2ccccc2)N2[C@H]1[C@@H](C(=O)Nc1nc3ccccc3s1)[C@]1(C(=O)Nc3ccc(C#CCCO)cc31)[C@H]2c1ccc(O)cc1`, the z-score is 0.157.
For the compound `COC(=O)c1cn(C[C@@H](Cc2ccccc2)NC(=O)N[C@H](CO)CCc2oc(C(C)=O)c(C(=O)OC)c2C(=O)OC)nn1`, the z-score was 0.438.
Consider `COCCOC(=O)N1C(=O)[C@@]2(c3cc(C#CC4=CCCCC4)ccc31)[C@H](C(=O)N1CCCCCCC1)[C@H]1C(=O)O[C@H](c3ccccc3)[C@H](c3ccccc3)N1[C@@H]2c1ccc(O)cc1`, for which the z-score was 0.0499.
Next, `CCOC(=O)C[C@H]1[C@H](OC(=O)c2ccccc2-c2ccccc2)[C@@H](NC(=O)C2CCCCC2)c2cc(OCCCO)ccc2N1C(=O)Cc1ccc(OC)cc1`: -0.257; `COc1ccc(-c2cc3c(c(CCc4ccccc4)n2)[Si](C(C)C)(C(C)C)OC3)cn1`: 0.42; `COC(=O)[C@@]1(Cc2ccccc2)[C@H]2c3cc(C(=O)N(C)C)n(CCc4ccc(O)c(OC)c4)c3C[C@H]2CN1C(=O)c1ccccc1`: -0.207.
Next, `COC(=O)Cn1c(C(=O)N(C)C)cc2c1C[C@H]1CN(C(=O)c3ccccc3)[C@@](Cc3ccc(F)cc3)(C(=O)OC)[C@@H]21`: -0.702; `C=CCNC(=O)[C@H]1[C@@H]2C(=O)O[C@@H](c3ccccc3)[C@@H](c3ccccc3)N2[C@@H](c2ccc(O)cc2)[C@]12C(=O)N(C(=O)OCCOC)c1ccccc12`: -0.331.
Consider `CC(C)N1C(=O)c2ccccc2[C@@H](C(=O)NC2CC2)[C@@H]1c1ccc(CO)cc1`, for which the z-score was 0.224.
On to `O=C1N(Cc2ccccc2)Cc2ccccc2[C@@H]2OC(c3ccc(OCCCO)cc3)=N[C@]12CCS(=O)(=O)c1ccccc1`, for which the z-score is -0.772.
With `CC(C)C(=C=CC[C@H](O)c1ccc(OCCO)cc1)C[C@H](O)c1ccccn1`, the z-score is 0.143.
Consider `COC(=O)c1nc2oc1CC[C@@H](CO)NC(=O)N(C)Cc1cnnn1C[C@H](Cc1ccccc1)NC2=O`, for which the z-score was 1.09.
The value for `CCOC(=O)C[C@H]1[C@H](OC(=O)Cc2ccc3c(c2)OCO3)[C@@H](NC(=O)Cc2ccc(OC)cc2)c2cc(OCCCO)ccc2N1C(=O)c1ccc2ccccc2n1` was 0.853; that for `CCCCCCCCCCC(O)C1C=CC2C(=O)N(C)C(=O)C2N1NC(=O)OC(C)(C)C` (stereo not given) was -4.74.
Next, `O=C1NC(=O)C2C1C=CC(C(O)c1c(F)cccc1Cl)N2Nc1ccc(Cl)cc1Cl` (stereo not given): -2.21.
As to `O=C1O[C@H](c2ccccc2)[C@H](c2ccccc2)N2[C@H]1[C@@H](C(=O)Nc1nc3ccccc3s1)[C@]1(C(=O)Nc3ccc(C#CC4(O)CCCCCC4)cc31)[C@H]2c1ccccc1OCCO`, the z-score is -3.4.
`CC(C)[Si](C#C[Si](C(C)C)(C(C)C)C(C)C)(O[C@H](C)c1cn([C@H](CO)Cc2ccccc2)nn1)C(C)C`: the z-score was 0.786.

The values above are taken from PubChem BioAssay.
